TDP43 rescue = qHTS of TDP-43 Inhibitors | TDP-43 expressing yeast growth rescue, BacTiter-Glo, 24 h | Potency, µM (doses to about 46.1 µM), without a hit: at the highest dose growth rescue (activation), hits mostly activators | actives 1.8% (n = 410,000) | AID 652104, 2013; also: % of control where 0% means no effect; nearly all actives have a fitted effect of over 50% in size
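Readout is BacTiter-Glo luminescence of cell growth, so inhibitors register as activators. TDP-43-expressing yeast at OD600=0.02 in galactose medium, after raffinose pregrowth to mid-log, were incubated with compound for 24 hr at 30 deg C.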
FUS yeast rescue = qHTS for Suppressors of FUS Proteinopathy: Primary screen using FUS-linked yeast assay; S. cerevisiae FUS-expressing, growth rescue, OD600, 24 h; Potency, µM (top dose mostly 76.6 µM), hits mostly activators; AID 1347120, 2019; actives 0.24% (n = 390,000);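 also: plate controls were DMSO vehicle for no effect and reference control for full effect; nearly all actives have a fitted effect of over 55% in size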
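S. cerevisiae expressing FUS from galactose induction served as the toxicity model. Growth after 24hr at 30C, read as absorbance at 600 nm, indicates suppression of toxicity; compounds dosed at several concentrations.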
Abeta yeast res = qHTS for compounds that reverse cellular toxicity of Amyloid beta (A-beta) peptide in yeast: Primary Screen. yeast expressing A-beta42, growth rescue, OD600, 48 h; response scale: 0% DMSO, 100% iron-clioquinol control. Potency, µM (doses to about 46.1 µM), most hits filed as activators. actives 0.063% (n = 410,000). AID 1347071, 2019; also: nearly all actives have a fitted effect of over 55% in size
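Yeast growth medium received pinned compounds, then yeast cells expressing toxic A-beta were added; plates incubated at 30 C for 48 hr. Growth read as absorbance at 600 nm, normalized to DMSO and equimolar FeCl3 plus clioquinol controls.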
aSyn yeast inh = qHTS of alpha-syn Inhibitors | Yeast expressing alpha-synuclein, growth rescue, BacTiter-Glo, 24 h | Potency, µM (top dose mostly 46.1 µM), without a hit: at the top dose growth rescue (activation), hits mostly activators | actives 0.14% (n = 370,000) | AID 652106, 2013; also: % of control where 0% means no effect; nearly all actives have a fitted effect of over 65% in size
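Galactose-induced alpha-syn yeast (OD600=0.02, raffinose-pregrown) + pinned cpd, 24 hr, 30 deg C; growth by BacTiter-Glo luminescence. Growth restoration scores as activation.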
* hit, by the source's call; i = inactive; ? = inconclusive; . = no result given. A selection: hits, their analogues and other compounds. The true share with any hit is near 2.1%. Calls follow the shape of the dose curve; as a rule, active = well fitted curve in the direction sought with a large enough effect; inconclusive = small, poorly fitted or top-dose-only effect, or another doubt; inactive = no such curve, though single readings can be large; an effect the other way counts as inactive or inconclusive. Potency is read from the fitted curve at half-maximal effect.

SMILES | TDP43 rescue | FUS yeast rescue | Abeta yeast res | aSyn yeast inh
COc1ccc(C2=CC(=O)OC3(CCCC3)O2)cc1 | 15.8µM* | i | i | 0.5%
COc1ccc(NC(=O)c2ccc3oc(=O)c(S(=O)(=O)c4ccc(C)cc4)cc3c2)cc1OC | -1.8% | i | i | .
CCOC(=O)Cc1csc(NC(=O)c2ccc(NC(C)=O)cc2)n1 | -4.8% | i | i | -8.9%
O=C(Nc1nc2c(Cl)cccc2s1)C1CC1 | 19.5% | i | i | -0.5%
O=C(CCCC(=O)c1ccccc1)Nc1ccc(F)cc1 | 5.62µM* | i | i | -8.3%
CC1(C(=O)c2ccccc2)C2c3c(ccc4ccccc34)OC(=O)C21C(=O)N1CCOCC1 (stereo not drawn) | 17.8µM* | i | ? | 6.6%
Cc1cc(C)n(-c2nc(Nc3ccccc3C(F)(F)F)nc(-n3nc(C)cc3C)n2)n1 | 20µM* | ? | i | ?
Nc1nc(Nc2ccccc2)nc(NCc2ccco2)c1[N+](=O)[O-] | 20µM* | i | i | 9.5%
Cc1ccccc1Cc1c(C)nc2nc(SCC(=O)NCCc3ccc(Cl)cc3)nn2c1C | 31.6µM* | i | i | .
O=C(Nc1ccnn1C1CCN(C2CCCC2)CC1)c1ccccc1 | 4.9% | i | i | 1.1%
CCC(=C(c1ccc(OC)cc1)c1ccc(OC)cc1)c1cn(CC(O)CN(CCO)CCO)c2ccccc12 (stereo not drawn) | 5.1% | 28.2µM* | i | -14.3%
CC(C)c1cc(C(=O)OCC(=O)NC2CCS(=O)(=O)C2)c(O)c(C(C)C)c1 (stereo not drawn) | -4.8% | i | i | -2.3%
CC1=Nc2cc(C(=O)O)ccc2Sc2ccc(C)cc21 | 12.6µM* | i | i | 28.6%
Cc1cccc(NC(=O)COc2ccc(-c3nn(C)c(=O)c4ccccc34)cc2)c1 | 35.5µM* | ? | i | 4.5%
Cc1cccc(Nc2nc(NCc3ccco3)nc(N3CCOCC3)n2)c1 | 12.6µM* | i | i | 12.6%
Cc1cccc(NC(=O)N2CCC(c3nc4ccccc4o3)CC2)c1 | 0.5% | i | i | 4.9%
COc1ccc(C(=O)Nc2ccccc2N2CCCCC2)cc1[N+](=O)[O-] | 17.8µM* | i | i | -2.7%
Cc1ccc(/C=C2\SC(N3CCCCC3)=NC2=O)cc1 | 10µM* | i | i | 0.4%
Cc1cc(SCC(=O)OCC(=O)N2CCN(C(=O)c3ccco3)CC2)c(C)cc1Br | 7.8% | i | i | 11.1%
COCCNC(=O)CCN1C(=O)c2cccnc2Oc2ccc(C)cc21 | 1.8% | i | i | .
Cc1cccc(Cc2c(C)nc3nc(SCC(=O)NCc4ccc(F)cc4)nn3c2C)c1 | ? | i | i | .
Cc1ccc(CNc2nc(C)nc3sc4c(c23)CCC4)cc1 | -6.1% | i | i | -0.1%
CCc1ccc(NC(=O)CC2C(=O)N(c3cccc(C)c3)C(=O)N2Cc2ccco2)cc1 (stereo not drawn) | 0.0% | i | i | .
Cc1cccc(Nc2nc(-c3ccc(F)c(C)c3)cs2)n1 | 14.1µM* | i | ? | -43.4%
COc1ccc(-c2cc(C#N)nc(Cl)n2)cc1 | 3.98µM* | i | i | -9.3%
SMILES | TDP43 rescue | FUS yeast rescue | Abeta yeast res | aSyn yeast inh
O=C(NCc1ccccc1)C(c1ccc(C(F)(F)F)cc1)n1c(=O)c(-c2cc3ccccc3[nH]2)nc2ccccc21 (stereo not drawn) | 0.0% | ? | ? | 7.08µM*
CC(C)(C)c1ccc(N2C(=O)CSC2c2cccnc2)cc1 (stereo not drawn) | -15.8% | i | i | -8.1%
O=C(CSc1ccc(-c2ccccn2)nn1)NCc1ccccc1 | -10.1% | i | i | -2.5%
CCCOc1ccc(N/C=C/C(=O)c2ccc(OC)c(OC)c2)cc1 | 6.4% | i | i | 16.0%
COC(=O)C[C@@H]1CC[C@H]2[C@@H](COc3ccc(NC(=O)NC(C)C)cc3C(=O)N2C)O1 | . | i | . | .
COc1ccc(C2c3ccccc3NC3C2C(=O)N(Cc2ccc(OC)cc2OC)[C@H]3Cc2ccccc2)cc1 (stereo partly drawn) | . | i | . | .
CC(C)CC(=O)NC(=S)Nc1ccc(N2CCN(C(=O)c3cccs3)CC2)cc1 | 17.8µM* | i | i | -4.1%
OC(c1ccc(F)c(F)c1)c1nc(-c2ccc3c(c2)OCO3)cs1 (stereo not drawn) | 22.4µM* | i | i | ?
COc1ccc2c(c1)CCc1sc(NC(=O)c3ccco3)nc1-2 | 20µM* | i | i | -7.2%
Cc1ccc2c(c1)C(=O)N1[C@H]3c4cc(Cl)ccc4OC[C@@H]3[C@H](c3ccccc3)[C@]1(C)C(=O)N2 | -15.3% | i | i | -13.1%
CSc1ncnc2c1ncn2CCCN1CCN(Cc2c(C)cc(C)cc2C)CC1 | 18.7% | i | i | 8.3%
NC1=NS(=O)(=O)Nc2ccccc21 | . | i | . | .
O=C(CSc1nnc(COc2ccccc2Cl)o1)NC(=O)NC1CCCC1 | 2.7% | ? | i | 17.8µM*
COC(=O)C1=C(C(=O)OC)SC(=C2C(=S)C(C)(C)N(C(=O)C3CC3)c3ccccc32)S1 | 2.24µM* | i | i | 24.6%
COc1ccc(/C=C/C(=O)NCC(=O)N=Nc2c(O)[nH]c3ccc([N+](=O)[O-])cc23)cc1 | -3.0% | i | i | 1.0%
O=C(Nc1nc(-c2ccncc2)cs1)c1ccco1 | -16.6% | ? | i | -8.2%
O=C(Nc1cccc(-c2csc(Nc3ccccc3)n2)c1)c1ccccc1 | 6.31µM* | i | i | -21.9%
COc1ccc(-c2csc(NC(=O)C3=COCCO3)n2)cc1OC | 8.1% | i | i | -1.7%
Cn1cc(CN2CCCC(C(=O)c3nccn3C)C2)c(-c2cccc(Cl)c2)n1 (stereo not drawn) | -12.3% | i | i | -0.5%
C=CCN(CC=C)C(=S)NC(=O)c1ccc(OC)cc1 | 26.1% | i | i | -10.0%
Cc1ccc(C(=O)NNC(=S)NC(=O)c2ccc(Cl)cc2Cl)cc1 | ? | i | i | 1.12µM*
Cc1ccc(S(=O)(=O)N2CCN(C(=O)CCN3C(=O)c4ccccc4C3=O)CC2)cc1C | 15.8µM* | i | i | 1.5%
COc1ccc(-n2nc([N+](=O)[O-])c(=NCCC3=CCCCC3)n2O)cc1 | 20µM* | i | i | 8.5%
CC(C)CCNC(=O)[C@H]1COC(O)([C@H](Cc2ccccc2)NC(=O)[C@@H](NC(=O)OCc2ccccc2)C(C)C)CN1C (stereo partly drawn) | . | i | . | .

Assay outcomes deposited in PubChem BioAssay by National Center for Advancing Translational Sciences (NCATS).
